Out of some 360,000 compounds screened, about 25,000 (6.9%) were called active. About 9% were inconclusive and are not listed. Calls follow the shape of the dose curve; as a rule, active = well fitted inhibition curve with a large enough effect; inconclusive = small, poorly fitted or top-dose-only effect; inactive = flat fitted curve, though single readings scatter. Many of the other results were omitted from the sample, so actives are more common in it than they were.
target: Luciferin 4-monooxygenase (Photinus pyralis) (UniProt P08659); experiment: qHTS profiling assay for firefly luciferase inhibitor/activator using purifed enzyme and Km concentrations of substrates (counterscreen for miR-21 project); conditions: purified FLuc, luminescence inhibition; series mostly up to 57.5 µM; activity change, negative = inhibition: at the top concentration; also: nearly all actives have a fitted effect of over 55% in size;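 as to activity change, negative = inhibition: plate controls were vehicle for no effect and reference inhibitor for full effect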
Outline: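 Purified P. pyralis luciferase (10nM final) with 10uM D-luciferin and 10uM ATP (Km levels) in 50mM Tris acetate pH 7.5, 10mM Mg acetate, 0.01% Tween-20, 0.05% BSA; qHTS 6-point titration, ~60 µM downward; luminescence read.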
Potency is read from the fitted curve at half-maximal effect.

Chain of Luciferin 4-monooxygenase (Photinus pyralis) (P08659 whole entry, looked up): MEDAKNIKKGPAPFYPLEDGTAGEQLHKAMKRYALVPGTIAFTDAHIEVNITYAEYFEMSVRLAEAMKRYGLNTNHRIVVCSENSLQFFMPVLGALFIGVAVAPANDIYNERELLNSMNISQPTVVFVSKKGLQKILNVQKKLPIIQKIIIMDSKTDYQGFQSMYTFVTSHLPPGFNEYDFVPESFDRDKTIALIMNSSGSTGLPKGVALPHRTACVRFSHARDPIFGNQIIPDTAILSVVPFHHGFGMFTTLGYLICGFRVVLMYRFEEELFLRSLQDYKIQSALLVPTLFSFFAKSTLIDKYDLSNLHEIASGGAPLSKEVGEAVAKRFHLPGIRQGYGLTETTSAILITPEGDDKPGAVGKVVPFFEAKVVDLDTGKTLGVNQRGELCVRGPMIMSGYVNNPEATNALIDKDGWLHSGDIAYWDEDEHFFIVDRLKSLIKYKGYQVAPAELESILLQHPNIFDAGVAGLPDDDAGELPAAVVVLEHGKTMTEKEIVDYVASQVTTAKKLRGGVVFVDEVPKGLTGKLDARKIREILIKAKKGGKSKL

SMILES | activity change, negative = inhibition | Potency
NC(=O)COc1ccccc1C(=O)NC12CC3CC(CC(C3)C1)C2 | -0.909% (inactive) | 
O=C(Nc1ccc(F)cc1)c1cc2c(s1)CCCC2 |  | 1.9 µM (active)
COc1ccc(C(=O)C2CCCN(S(=O)(=O)c3cccc(C)c3)C2)c(C)c1 (stereo not given) | 5.75% (inactive) | 
CC(C)C12CN3CC(C(C)C)(CN(C1)C3c1ccc(OCc3ccccc3)cc1)C2=O (stereo not given) | -0.194% (inactive) | 
Nc1cccc(-c2cc(-c3ccccc3)nc(-c3cccc(N)c3)n2)c1 | 1.65% (inactive) | 
Cc1ccc(OC(=O)c2ccccc2C(=O)OCC(F)(F)C(F)F)cc1 | -16.5% (inactive) | 
Cc1ccc2c(c1)c1c(c(=O)n(-c3ccccc3)c(=O)n1CC(=O)c1ccc(Cl)cc1)n2C | -3.33% (inactive) | 
COc1cccc(-n2c(SCC(=O)c3c[nH]c4ccccc34)nc3ccccc3c2=O)c1 | 3.3% (inactive) | 
CCOC(=O)C1C(=O)C=C(c2ccc(OC)cc2)CC1c1ccco1 (stereo not given) |  | 13.5 µM (active)
Cc1ccc(C(=O)Nc2cc3c(cc2N2CCCC2)n(C)c(=O)c(=O)n3C)cc1 | 3.56% (inactive) | 
CCOC(=O)C(Cc1ccccc1)NC(=O)CCC(=O)c1ccc(OC)cc1 (stereo not given) | 5.51% (inactive) | 
CN(C(=O)c1ccc2c(c1)N(Cc1cccc(Cl)c1)C(=O)c1ccccc1S2=O)C1CCCCC1 (stereo not given) | -10.7% (inactive) | 
CC(=O)Oc1ccc(C)cc1N1C(=O)c2ccc(C(=O)O)cc2C1=O | -5.61% (inactive) | 
COc1ccccc1/C=C/C(=O)NC(=S)N1CCOCC1 |  | 12 µM (active)
O=c1c2ccccc2nc2n1C1(CCCCC1)Cc1ccccc1-2 | -1.54% (inactive) | 
Cc1ccc(NC(=O)CN(C)C(=O)COC(=O)c2nccnc2N)cc1 | 3.32% (inactive) | 
CCOc1ccc(N2CC(c3nc4ccccc4n3CCOc3ccc(OC)cc3)CC2=O)cc1 (stereo not given) | -3.28% (inactive) | 
CCNC(=O)c1ccc(OCC(=O)Nc2ccc(F)cc2)c(OC)c1 | -8.62% (inactive) | 
Cn1c(NC(=O)c2ccc3c(c2)OCO3)cc(=O)n(C)c1=O | 0.456% (inactive) | 
COC(=O)c1c(C)[nH]c(C(=O)NCCc2ccc(S(N)(=O)=O)cc2)c1C | -1.64% (inactive) | 
Cc1ccc(C(=O)NCC(=O)OCC(=O)Nc2cccc(S(=O)(=O)N3CCCC3)c2)cc1C |  | 9.53 µM (active)
Cc1cccc(S(=O)(=O)CC(=O)Nc2nc(-c3ccccc3)cs2)c1 | -15.7% (inactive) | 
O=c1c2ccccc2c(-c2ccc(F)cc2)nn1-c1ccc(C(F)(F)F)cc1 | 5.56% (inactive) | 
COC(=O)c1ccc(NC(=O)c2cnn(-c3ccc(Cl)cc3)c2C2CCN(C(=O)OC(C)(C)C)CC2)cc1 | -5.97% (inactive) | 
CSCCC(NS(=O)(=O)c1ccc2c(c1)oc(=O)n2C)C(=O)NC1CCCc2ccccc21 (stereo not given) | 5.78% (inactive) | 

SMILES | activity change, negative = inhibition | Potency
Cc1ccc(N=Cc2c(O)n(-c3nccs3)c(=O)c3ccccc23)c(C)c1 | 6.42% (inactive) | 
CCS(=O)(=O)N1CCc2cc(C(=O)NCc3ccc(C)cc3)ccc21 | -5.13% (inactive) | 
C=CCNC(=S)N1CCN(CCN=Cc2c(C)[nH]n(-c3ccc([N+](=O)[O-])cc3)c2=O)CC1 | -6.74% (inactive) | 
COc1ccc(C(=O)CCc2ccccc2O)c(OC)c1 |  | 12 µM (active)
O=C(COc1cccc(-n2cnnn2)c1)NCCC1=CCCCC1 | -0.634% (inactive) | 
O=C(NCCc1ccc(F)cc1)c1n[nH]c2ccccc12 |  | 16.9 µM (active)
O=c1[nH]c2cc(Br)ccc2n2cccc12 | 5.01% (inactive) | 
COc1cc2ccccc2cc1C(=O)Nc1ccc(S(=O)(=O)Nc2cc(C)on2)cc1 | -15.8% (inactive) | 
Cc1ccc(-c2nn(-c3ccccc3)cc2C(=O)Nc2cccc(S(=O)(=O)N3CCOCC3)c2)cc1 | -3.14% (inactive) | 
CC(=O)Nc1ccc(S(=O)(=O)NC2(C(F)(F)F)C(=O)NC(C)=C2C#N)cc1 (stereo not given) | -3.82% (inactive) | 
COC(=O)c1ccccc1NC(=O)C(Cc1ccccc1)N1Cc2ccccc2C1=O (stereo not given) | -3.18% (inactive) | 
CSc1nc2ccc(NC(=O)c3c(F)cccc3F)cc2s1 |  | 19 µM (active)
CC[C@]1(c2ccccc2OC)C(=O)N(C(=O)OC)N1C(=O)OC | -0.0873% (inactive) | 
Cc1nnc(NC(=O)C(c2ccccc2)c2ccccc2)s1 | -1.25% (inactive) | 
COC(=O)[C@]1(C)N[C@H](c2ccc(-c3ccc(Cl)c(Cl)c3)cc2)[C@@H]2C(=O)N(C)C(=O)[C@@H]21 |  | 15.1 µM (active)
O=C1C2N=NN(CC(=O)N3N=C(c4cccc5ccccc45)CC3c3ccccc3)C2C(=O)N1c1ccccc1 (stereo not given) | 5.45% (inactive) | 
Cc1cc(F)ccc1S(=O)(=O)Nc1ccc(C(=O)N(C)Cc2ccco2)cc1 | -0.606% (inactive) | 
O=C(NC1=NCCS1)[C@H](Cc1ccccc1)N1C(=O)c2ccccc2C1=O | 2.88% (inactive) | 
Cc1sc2nc(CC(N)=O)[nH]c(=O)c2c1-c1ccccc1 | 2.11% (inactive) | 
O=C(Nc1cc(C(F)(F)F)ccc1Cl)c1nc2ccccc2nc1N1CCCCC1 | 0.203% (inactive) | 
Cc1cc(C)cc(NC(c2nnc(-c3cccc(F)c3)o2)c2ccc(F)cc2Cl)c1 (stereo not given) | 0.751% (inactive) | 
CC(C)Sc1ncnc2c1cnn2-c1ccccc1 |  | 1.51 µM (active)
CCC1=NN2C(=N)/C(=C/c3cc(C)n(-c4ccccc4)c3C)C(=O)N=C2S1 |  | 26.9 µM (active)
O=C(NC(=S)Nc1ccc(NC(=O)c2cccs2)cc1)c1ccc([N+](=O)[O-])cc1 | 0.372% (inactive) | 
CC(=O)c1ccccc1NC(=O)C1CC(=O)N(c2ccc3c(c2)OCCO3)C1 (stereo not given) | -0.95% (inactive) | 
